# Measured values taken from PubChem BioAssay AID743258 (The Scripps Research Institute Molecular Screening Center, 2014).
# About 100 (3%) of roughly 3,300 compounds were called active. Cut-off read from the data, not from the text of the source: active = inhibition above about 9.5%; inactive = the rest. Only a sample is shown.
# Target: 1-phosphatidylinositol 4,5-bisphosphate phosphodiesterase gamma-1 (Homo sapiens) (UniProt P19174)
# Assay: human PLCG1 activity blockade – biochemical, fluorescence, counter-screen for PLC-beta3 inhibitor project (AID 743258)
# Details: purified PLC-gamma1, fluorogenic substrate, at 12.3 µM, active compounds read high
# Sequence of 1-phosphatidylinositol 4,5-bisphosphate phosphodiesterase gamma-1 (Homo sapiens) (P19174 whole entry, looked up): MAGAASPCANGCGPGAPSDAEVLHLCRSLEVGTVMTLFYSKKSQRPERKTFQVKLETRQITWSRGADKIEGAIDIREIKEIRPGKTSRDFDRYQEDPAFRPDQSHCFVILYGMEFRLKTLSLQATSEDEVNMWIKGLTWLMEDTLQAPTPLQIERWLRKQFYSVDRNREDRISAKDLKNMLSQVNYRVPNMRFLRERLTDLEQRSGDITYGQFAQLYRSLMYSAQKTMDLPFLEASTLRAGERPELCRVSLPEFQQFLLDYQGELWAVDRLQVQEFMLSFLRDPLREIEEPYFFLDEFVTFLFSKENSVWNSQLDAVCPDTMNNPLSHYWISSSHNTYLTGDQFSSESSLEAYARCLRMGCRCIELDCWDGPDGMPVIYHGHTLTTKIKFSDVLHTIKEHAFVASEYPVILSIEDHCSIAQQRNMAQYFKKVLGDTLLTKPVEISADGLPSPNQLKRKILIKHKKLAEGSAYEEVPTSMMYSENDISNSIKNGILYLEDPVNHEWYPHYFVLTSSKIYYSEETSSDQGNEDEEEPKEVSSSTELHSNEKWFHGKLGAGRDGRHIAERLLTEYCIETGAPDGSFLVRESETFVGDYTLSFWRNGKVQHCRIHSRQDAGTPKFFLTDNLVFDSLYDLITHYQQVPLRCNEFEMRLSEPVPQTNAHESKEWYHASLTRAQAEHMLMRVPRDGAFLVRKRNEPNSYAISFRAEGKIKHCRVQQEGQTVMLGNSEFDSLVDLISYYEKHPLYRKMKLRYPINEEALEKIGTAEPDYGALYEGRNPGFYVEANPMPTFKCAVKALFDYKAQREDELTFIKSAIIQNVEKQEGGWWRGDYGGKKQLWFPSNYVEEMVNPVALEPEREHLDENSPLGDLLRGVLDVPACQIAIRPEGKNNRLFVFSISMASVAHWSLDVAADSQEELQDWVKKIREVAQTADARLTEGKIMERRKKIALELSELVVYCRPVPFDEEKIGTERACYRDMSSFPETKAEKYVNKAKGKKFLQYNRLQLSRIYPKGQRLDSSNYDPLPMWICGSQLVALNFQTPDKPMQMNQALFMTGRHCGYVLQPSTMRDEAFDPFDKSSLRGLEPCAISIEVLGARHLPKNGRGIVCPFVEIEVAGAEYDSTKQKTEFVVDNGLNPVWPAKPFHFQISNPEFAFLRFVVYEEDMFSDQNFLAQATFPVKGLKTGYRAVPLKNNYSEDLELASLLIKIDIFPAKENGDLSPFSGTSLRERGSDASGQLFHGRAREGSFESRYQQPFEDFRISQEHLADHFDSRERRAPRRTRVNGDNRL
row,SMILES,inhibition
1,Cc1c(C#N)c2ncn(CC#N)c(=O)c2n1-c1ccccc1,-8.35% (inactive)
2,S=c1[nH]nc(-c2cccnc2)n1/N=C/C(Cl)=C\c1ccccc1,-4.71% (inactive)
3,COC(=O)C[C@@H]1CC[C@@H]2[C@H](COc3ccc(NC(=O)c4cccc(F)c4)cc3C(=O)N2C)O1,6.24% (inactive)
4,COCCCN(C(=S)Nc1c(C)cc(C)cc1C)C(C)c1ccncc1 (centres undefined),-0.82% (inactive)
5,CC1(C)CC(=O)C=C(NCCN2CCNCC2)C1,-10.6% (inactive)
6,O=C1c2ccccc2S(=O)(=O)N1CC(O)Cn1c2ccccc2c2ccccc21 (centres undefined),2.37% (inactive)
7,COc1cc(NC(=O)COC(=O)c2ccc([N+](=O)[O-])s2)cc(OC)c1OC,-0.3% (inactive)
8,Cc1cc2nc(SCCN3CCOCC3)[nH]c2cc1C,-0.23% (inactive)
9,O=C1/C(=C\c2ccsc2)NC(=S)N1c1ccccc1,-7.04% (inactive)
10,CCOC(=O)Nc1ccc(NC(=O)OCC)cc1,5.66% (inactive)
11,COc1ccccc1C(=O)N1C(CC(=O)Nc2ccccc2C)C(=O)NC2CCCCC21 (centres undefined),-4.18% (inactive)
12,CCOC(=O)C1CCN(C(=O)c2ccccc2N(C)S(=O)(=O)c2ccccc2)CC1,-3.46% (inactive)
13,Cc1ccc(NC(=S)N(Cc2ccco2)C(C)c2cccs2)cc1 (centres undefined),-3.86% (inactive)
14,COCCNC(=O)C(c1ccc(O)cc1)N(C(=O)CCC(=O)Nc1nccs1)c1ccc(C)cc1 (centres undefined),0.09% (inactive)
15,O=c1c2ccccc2c(-c2ccccc2)nn1Cc1ccccc1,-4.2% (inactive)
16,FC(F)(F)c1cnc(Oc2ccccc2-c2nnc(-c3ccc(Cl)cc3)o2)c(Cl)c1,-5.48% (inactive)
17,CCCCNc1ccc(C(=O)Nc2cccc(C)n2)cc1[N+](=O)[O-],-2.76% (inactive)
18,O=C1CS(=O)CN1c1ccc(Oc2ccccc2)cc1 (centres undefined),24.1% (active)
19,Cc1nc2ccccc2nc1CC(O)(c1ccccc1)c1ccccc1,1.82% (inactive)
20,Nn1cnnc1N/N=C/c1cc([N+](=O)[O-])c(Cl)cc1Cl,-3.65% (inactive)
21,CCC1CCCCN1C(=O)CSc1nc(C)cc(C)n1 (centres undefined),-6.45% (inactive)
22,COc1ccc(CCNC(=O)COC(=O)Cc2ccccc2F)cc1,-5.86% (inactive)
23,O=C(/C=C/c1c(F)cccc1Cl)Nc1nn[nH]n1,-8.5% (inactive)
24,CC(C)Oc1ccc(CC(=O)NNC(=S)Nc2ccc(Br)cc2)cc1,-9.3% (inactive)
